Measured values from PubChem BioAssay AID720504 (National Center for Advancing Translational Sciences (NCATS), 2013).
Among all 360,000 compounds or so, about 10,000 (2.8%) were called active. About 4% were inconclusive and are not listed. Calls follow the shape of the dose curve; as a rule, active = well fitted inhibition curve with a large enough effect; inconclusive = small, poorly fitted or top-dose-only effect; inactive = flat fitted curve, though single readings scatter. Many of the other results were omitted from the sample, so actives are more common in it than they were.

target: Serine/threonine-protein kinase PLK1 (Homo sapiens) (UniProt P53350); experiment: qHTS for Inhibitors of PLK1-PDB (polo-like kinase 1 - polo-box domain): Primary Screen; settings: Plk1 PBD binding of FITC phosphopeptide, fluorescence polarization; also: nearly all actives have a fitted effect of over 65% in size; as to max response, negative = inhibition: series mostly up to about 57 µM
% is scaled to controls: 0 for no effect and ±100 for the full control effect; potency is read from the fitted curve at half-maximal effect.

Sequence of Serine/threonine-protein kinase PLK1 (Homo sapiens) (P53350 whole entry, looked up, the tested form may be a part): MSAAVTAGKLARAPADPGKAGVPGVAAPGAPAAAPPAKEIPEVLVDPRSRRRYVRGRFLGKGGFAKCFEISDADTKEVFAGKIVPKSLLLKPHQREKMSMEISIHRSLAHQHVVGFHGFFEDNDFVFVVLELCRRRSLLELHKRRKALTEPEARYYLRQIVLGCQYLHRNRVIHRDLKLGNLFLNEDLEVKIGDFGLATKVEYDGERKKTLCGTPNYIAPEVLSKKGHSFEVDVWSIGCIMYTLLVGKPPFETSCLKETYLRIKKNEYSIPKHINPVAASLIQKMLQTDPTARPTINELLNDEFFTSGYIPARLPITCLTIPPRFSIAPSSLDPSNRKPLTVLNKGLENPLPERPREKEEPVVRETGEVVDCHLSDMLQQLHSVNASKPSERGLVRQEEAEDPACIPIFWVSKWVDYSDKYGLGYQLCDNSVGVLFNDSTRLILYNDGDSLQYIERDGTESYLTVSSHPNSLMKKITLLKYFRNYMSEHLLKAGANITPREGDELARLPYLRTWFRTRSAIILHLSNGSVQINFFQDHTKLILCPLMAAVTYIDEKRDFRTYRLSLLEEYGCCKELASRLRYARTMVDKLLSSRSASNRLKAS

| Structure (SMILES) | max response, negative = inhibition | Potency |
| --- | --- | --- |
| Cc1ccc2c(c1)C(c1ccccc1)N(C(=O)c1ccc(S(=O)(=O)N3CCOCC3)cc1)CC(=O)N2 (stereo not drawn) | – | 23.8 µM (active) |
| COCCCNC(=O)c1cccc2c(-c3ccc(O)c(OC)c3)coc12 | -12.1% (inactive) | – |
| COc1ccc(NC(=O)CN2C(=O)NC(C)(c3ccccc3)C2=O)cn1 (stereo not drawn) | 2.84% (inactive) | – |
| Cc1ccc(C(=O)Nc2nc(N)n(-c3ccccc3)n2)cc1 | -8.25% (inactive) | – |
| COc1ccc(C(=O)NC(=O)CSc2nnc(-c3ccco3)n2-c2ccccc2)cc1 | -12.5% (inactive) | – |
| O=C1c2ccccc2-c2ccccc2NC1O (stereo not drawn) | -5.82% (inactive) | – |
| O=C1NC[C@H](CCCCN2C[C@H](Cc3ccccc3)N(Cc3ccccc3)C(=O)C2=O)N(CCc2ccc(O)cc2)C1=O | 3.35% (inactive) | – |
| COc1ccc(N2CCN(C(=S)Nc3ccc(S(N)(=O)=O)cc3)CC2)cc1 | – | 13.4 µM (active) |
| CCCCCn1c(SCCC(C)C)nc2c1c(=O)[nH]c(=O)n2C | – | 23.8 µM (active) |
| COc1ccc(OC)c(Nc2nc(-c3ccc(O)c(O)c3)cs2)c1 | – | 29.9 µM (active) |
| Cc1ccc(C(=O)N2CCCC2)c(F)c1F | – | 21.2 µM (active) |
| Nc1ncnc2c1ncn2[C@@H]1O[C@H](C(=O)NS(=O)(=O)c2c(Cl)nc3sccn23)[C@@H](O)[C@H]1O | -12.2% (inactive) | – |
| OC(c1ccc(Cl)c(F)c1)c1ncc(-c2ccccc2Cl)[nH]1 (stereo not drawn) | 3.86% (inactive) | – |
| Cc1ccccc1OC(=O)Cn1c(C(F)(F)F)nc2ccccc21 | – | 15 µM (active) |
| COc1ccc(C(=O)C2CCCN(C(=O)c3ccc(OC)o3)C2)c(C)c1 (stereo not drawn) | -27.3% (inactive) | – |
| Cn1nc(N)c2ncc(C(Cl)(Cl)Cl)nc21 | -4.91% (inactive) | – |
| O=C1OCCC1=COCCCCOC=C1CCOC1=O | 1.79% (inactive) | – |
| COc1ccc(C2=NN(C(=O)CCC(=O)O)C(c3cccs3)C2)cc1OC (stereo not drawn) | -7.47% (inactive) | – |
| O=c1oc2cc(O)ccc2cc1-c1ccc(F)cc1 | – | 3.36 µM (active) |
| O=C(O)c1ccccc1NC(=S)NC(NC(=O)c1ccccc1[N+](=O)[O-])C(Cl)(Cl)Cl (stereo not drawn) | – | 26.7 µM (active) |
| CC(=O)N1Cc2cc(C(=O)NCc3cccc(F)c3)nc(-c3cccc(C4=CCCCC4)c3)c2[C@H]1CCO | -9.42% (inactive) | – |
| NC(=O)c1c(NC(=O)CSc2nnc(-c3ccco3)n2N)sc2c1CCCC2 | – | 15 µM (active) |

| Structure (SMILES) | max response, negative = inhibition | Potency |
| --- | --- | --- |
| COc1ccc(CNC(=O)CN2C(=O)c3ccccc3S2(=O)=O)cc1 | – | 26.7 µM (active) |
| COc1ccccc1-c1n[nH]nc1C1=CC(=O)CC(C)(C)C1 | -7.34% (inactive) | – |
| O=C(NN=Cc1ccccc1O)NN=Cc1ccccc1O | -11.7% (inactive) | – |
| Cc1c(C#N)c(NC(=O)c2ccccc2)n(Cc2ccccc2)c1C | -4.49% (inactive) | – |
| C[C@@H]1CN([C@@H](C)CO)C(=O)c2cc(NS(C)(=O)=O)ccc2O[C@@H](C)CCCCO[C@H]1CN(C)C(=O)Nc1ccc2c(c1)OCO2 | -18.5% (inactive) | – |
| CCNC(=O)C1CCCN(C(=O)c2cc(F)ccc2C)CC1 (stereo not drawn) | -1.52% (inactive) | – |
| CCOC(=O)CNc1nc(Cl)nc(Nc2ccccc2)n1 | – | 21.2 µM (active) |
| CCn1c(SCC(=O)Nc2nc(C)cs2)nnc1C(C)NC(=O)c1ccccc1 (stereo not drawn) | – | 29.9 µM (active) |
| Cc1nc2c(OCc3ccc(Cl)cc3)cccn2c1N(C)Cc1cccs1 | -7.96% (inactive) | – |
| O=C(N[C@H]1CC[C@H](CC(=O)N2CCCCC2)O[C@@H]1CO)c1cccc(F)c1 | 6.09% (inactive) | – |
| Nc1ccccc1SC(C[N+](=O)[O-])c1ccccc1 (stereo not drawn) | – | 0.752 µM (active) |
| COc1ccc(NC(=O)C2C3CCC(O3)C2C(=O)O)cc1OC (stereo not drawn) | 4.35% (inactive) | – |
| CCc1nc2c(OCc3ccc(C(F)(F)F)cc3)cccn2c1N(C)C(=O)CC(C)C | 0.499% (inactive) | – |
| CC(=O)c1sc(N/N=C/c2ccc(C(C)C)cc2)nc1C | 11.6% (inactive) | – |
| Cc1ccc(CS(=O)(=O)c2ncc(Cl)c(C(=O)Nc3nnc(C)s3)n2)cc1 | -16.3% (inactive) | – |
| COc1ccc(-c2cc(C(=O)N/N=C/c3cccnc3)c3ccccc3n2)c(OC)c1 | 1.56% (inactive) | – |
| CCc1c(-c2ccc(F)cc2)ncn1Cc1cccc(-c2ccccc2)c1 | -16% (inactive) | – |
| CC(=O)Nc1ccc2c3c(ccc([N+](=O)[O-])c13)CC2 | -1.77% (inactive) | – |
| COc1ccc(C(=O)NCC[N+](C)(C)C)cc1 | 1.35% (inactive) | – |
| COc1cc(/C=C(\C#N)C(=O)Nc2ccc3ccccc3c2)c([N+](=O)[O-])cc1OC | -1.73% (inactive) | – |
| O=C(Nc1ccc(S(=O)(=O)Nc2ccccn2)cc1)c1ccccc1 | -2.45% (inactive) | – |
| Cc1nc2c(OCc3ccc(Cl)cc3Cl)cccn2c1N(C)CC1CC1 | -13% (inactive) | – |

| Structure (SMILES) | max response, negative = inhibition | Potency |
| --- | --- | --- |
| COc1cc(CCN=Cc2ccccc2O)c([N+](=O)[O-])cc1OC | -15.3% (inactive) | – |
| Fc1ccc(COc2ccc(-c3nnco3)cc2)cc1 | 2.81% (inactive) | – |
| CN1OC[C@@H]2CN(S(=O)(=O)c3cccc4ccccc34)[C@H](c3ccc(N4CCCCC4)cc3)C[C@@H]21 | -17.2% (inactive) | – |
| C/C=N/NC(=O)CCCC(=O)N/N=C/C | – | 29.9 µM (active) |
| COC(=O)Cc1c(-c2[nH]c3ccccc3c2CC(=O)OC)[nH]c2ccccc12 | 0.279% (inactive) | – |
| Cc1ccc([C@@H]2CC(=O)[C@@H]3CN(S(=O)(=O)c4ccc(C)cc4)[C@H](c4ccccc4F)C[C@@H]3N2S(=O)(=O)c2ccc(Cl)cc2)cc1 | 3.58% (inactive) | – |
| Cc1cc(C)c2nc(-c3cccnc3)cc(C(=O)Nc3ccc(S(=O)(=O)Nc4onc(C)c4C)cc3)c2c1 | – | 42.3 µM (active) |
| C/C(=N/Nc1nc(-c2ccccc2)c(CC(=O)O)s1)c1ccccc1 | – | 13.4 µM (active) |
| O=C(Nc1ccc(N2CCOCC2)cc1)c1cccc(S(=O)(=O)N2CCOCC2)c1 | -5.11% (inactive) | – |
| O=C(CSc1nc2cccc(F)c2c(=O)n1-c1ccccc1)Nc1ccc2c(c1)CCC2 | -2.85% (inactive) | – |
| Cc1ccc(F)c(NC(=O)CCc2ccccc2)c1 | -9.88% (inactive) | – |
| COC(=O)c1ccc2nc(-c3cccc(Br)c3)c(Cc3ccc(OC)cc3C)n2c1 | -4.35% (inactive) | – |
| Cc1cccc(N2CCN(C(=O)C3CCN(S(=O)(=O)c4cnc[nH]4)CC3)CC2)c1C | 3.15% (inactive) | – |
| COc1ccc(C2C(C#N)=C(N)N(c3ncn[nH]3)C3=C2C(=O)CCC3)cc1 (stereo not drawn) | – | 26.7 µM (active) |
| O=C(c1ccco1)N1CCN(C(=O)C2CC(c3ccc(F)cc3)=NO2)CC1 (stereo not drawn) | – | 26.7 µM (active) |
| CC1(C)OC(=O)C2=C(CC(c3ccccc3)OC2CCc2ccccc2)O1 (stereo not drawn) | -6.04% (inactive) | – |
| CC(C)(C)NS(=O)(=O)c1ccc(NC(=O)NC2CCCCC2)cc1 | -9.85% (inactive) | – |
| CCn1c(CC(=O)Nc2ccccc2)nnc1SCC(=O)N1CCOCC1 | -0.409% (inactive) | – |
| CCOP(=O)(OCC)C(Cc1ccccc1)N=C(c1ccccc1)c1ccccc1 (stereo not drawn) | -2.76% (inactive) | – |
| C[C@H](CO)N1C[C@H](C)[C@@H](CN(C)C(=O)C2CCCCC2)OCc2cnnn2CCCC1=O | -18.4% (inactive) | – |
| O=C(OCC(=O)N1CCCCCC1)c1cccc(Cl)c1Cl | -1.69% (inactive) | – |
| Cc1ccc2nc(-c3ccccc3)c(CC3CCCCC3)n2c1 | -7.91% (inactive) | – |

| Structure (SMILES) | max response, negative = inhibition | Potency |
| --- | --- | --- |
| N#Cc1c(-c2ccccc2)nc(SCc2ccc([N+](=O)[O-])cc2)[nH]c1=O | – | 26.7 µM (active) |
| CN(C)CCN1CCN(c2cc(-c3cccc(Cl)c3)nc3ccnn23)CC1 | -12.4% (inactive) | – |
| CC1(C(=O)NS(=O)(=O)c2cccc(OC(F)F)c2)CCN1C(=O)COc1ccc(Cl)cc1 (stereo not drawn) | 3.32% (inactive) | – |
| Cc1cc(NC(=O)CCC(=O)N(CC(=O)NCC2CCCO2)c2ccccc2C)no1 (stereo not drawn) | -1.5% (inactive) | – |
| O=C(NNC(=O)c1ccccc1[N+](=O)[O-])Nc1ccccc1C(F)(F)F | -9.97% (inactive) | – |
| C/C(COc1ccccc1)=N\NC(=O)c1nnn(-c2nonc2N)c1-c1ccc(C)cc1 | -7.46% (inactive) | – |
| Cc1cccc(C)c1NC(=O)CNC(=O)c1ccc(N2CCOCC2)c([N+](=O)[O-])c1 | -13.7% (inactive) | – |
| O=c1[nH]n2c(-c3ccccc3)nc(O)c2c2ccccc12 | -5.86% (inactive) | – |
| CC(C)C[C@@H](COCc1ccc(Cl)cc1)N1CCN(C(=O)c2ccc(Cl)cc2Cl)CCC1=O | -7.05% (inactive) | – |
| COc1ccc(S(=O)(=O)N2CCCCC2c2cc(C(=O)NCc3ccc(F)cc3)no2)cc1 (stereo not drawn) | 4.51% (inactive) | – |
| COc1ccc(C(C)(O)c2nc(-c3cc(F)cc(F)c3)cs2)cc1 (stereo not drawn) | 4.82% (inactive) | – |
| COc1ccc(S(=O)(=O)NC(=O)C2(C)CCN2C(=O)c2ccccc2CCc2ccccc2)cc1 (stereo not drawn) | -9.6% (inactive) | – |
| C[C@H](CO)N1C[C@H](C)[C@@H](CN(C)C(=O)c2cccc(F)c2)Oc2cc(-c3cncnc3)ccc2S1(=O)=O | -2.44% (inactive) | – |
| N#Cc1cccc(NC(=O)c2cc(C3CCCCN3C(=O)CCc3ccccc3)on2)c1 (stereo not drawn) | 4.56% (inactive) | – |
| CCNC(=S)Nc1ccc2c(c1)c(=O)n(C)n2Cc1ccc(Cl)cc1 | – | 21.2 µM (active) |
| COc1ccc(C2C(C#N)=C(/N=C/N3CCOCC3)OC3=C2C(=O)CC(C)(C)C3)cc1OC (stereo not drawn) | -6.22% (inactive) | – |
| O=C(NCc1cccc(C(F)(F)F)c1)c1ccc2sc(COCCO)nc2c1 | -3.85% (inactive) | – |
| CCC(C(=O)Nc1ccc(C(C)C)cc1)c1ccccc1 (stereo not drawn) | 2.25% (inactive) | – |
| COC(=O)[C@@]12C[C@@H](CC(=O)NCCCCc3ccccc3)C(=O)N(Cc3ccccc3)C1=CCC(C)(C)C2 | -7.29% (inactive) | – |
| COc1ccc(-c2ccc(CN3C(CC(C)C)C(=O)N(Cc4cn(CC5CCCCC5)nn4)CCS3(=O)=O)cc2)cc1 (stereo not drawn) | -10.4% (inactive) | – |
| COCCNc1nc(Nc2ccccc2Cl)c2sc(-c3ccccc3)cc2n1 | -12.6% (inactive) | – |
| O=C(NC1CCN(C(=S)Nc2ccc(Cl)cc2)CC1)C1CCCCC1 | -11.1% (inactive) | – |
